This is an account of results in the supplement of paper PMC5641865, “A screen for kinase inhibitors identifies antimicrobial imidazopyridine aminofurazans as specific inhibitors of the Listeria monocytogenes PASTA kinase PrkA” (The Journal of Biological Chemistry, 2017).

± gives the standard deviation of the averaged measurements.
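Also: End-point A600 read in BHI broth at 37 °C with 2% DMSO, inhibition computed as (1 − OD with compound plus ceftriaxone ÷ OD with ceftriaxone only) × 100.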

The test system of the experiment is Listeria monocytogenes 10403S. The experiment can be described thus: growth inhibition relative to ceftriaxone-alone control; higher = stronger potentiation of ceftriaxone growth inhibition. Conditions: 10 µM; ceftriaxone 1 ug/ml; 12 h.
In the case of `COc1cccc(Nc2nccc(-c3cnn4ncccc34)n2)c1`, the growth inhibition is -2.59 ± 1.4%.

Take `CN1CCN(C2CCN(C(=O)Nc3cc(Oc4ccc(NC(=O)C5(C(=O)Nc6ccc(F)cc6)CC5)c(F)c4)ccn3)CC2)CC1` [Golvatinib (E7050)]: the growth inhibition is 48.7 ± 37%.

On to `Cc1cc(C(C)Nc2ccccc2)c2nc(N3CCOCC3)cc(=O)n2c1` (configuration not stated), for which the growth inhibition was determined as 24.3 ± 9.5%.

For `NS(=O)(=O)c1ccc(N/N=C2\C(=O)Nc3ccc(-c4cnco4)cc32)cc1`, the growth inhibition is 0.00978 ± 0.57%.

`COC(=O)c1cncc(/C=C/c2c(C)cc(O)cc2C)c1`: the growth inhibition was -6.45 ± 1.7%.

With `O=C1Nc2ccccc2/C1=C/Nc1ccc2[nH]c(=O)[nH]c2c1`, the growth inhibition was determined as 7.54 ± 1.1%.

For `CN1CCC(C(=O)Nc2n[nH]c3nc(-c4ccc(O)cc4)c(Br)cc23)CC1`, the growth inhibition was -3.78 ± 12%.
